# Test results from PubChem BioAssay.
# Unmarked numbers belong to inactive results.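 Rule for the calls: active = RAM network inhibition above 8.4% in each of two replicates, 3 SD over the compound average; inconclusive = above 8.4% inhibition in only one replicate; inactive = 8.4% inhibition or less in each replicate.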
# Experiment: RAM signaling pathway blockade in yeast – S. cerevisiae, Pdr1DBD-CYC8 efflux-inhibited sensitized strain, primary screen (AID 1298);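 note: 0% = DMSO untreated cells without growth and 100% = 10 µM 1-NA-PP1 full growth; higher means more yeast growth rescued from 5-FOA killing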
# Conditions: S. cerevisiae cbk1-as DSE1-URA3 strain, 5-FOA growth OD615, 2 d; at 50 µM; active compounds read high
row,SMILES,RAM network inhibition
1,Nc1nc(N2CCCCC2)nc(N(c2ccccc2)c2ccccc2)n1,1.36%
2,O=C1c2ccccc2C(Nc2cccnc2)N1Cc1ccccc1Cl (centres undefined),0.57%
3,CCN1CCN(c2nc3c(c(=O)[nH]c(=O)n3C)n2CCSc2nc3ccccc3s2)CC1,-0.84%
4,COc1cc(C(O)c2nc3ccccc3n2C)cc(OC)c1OC (centres undefined),0.78%
5,CCOC(=O)N1CCC(Nc2nc3ccccc3n3cnnc23)CC1,4.35%
6,COc1ccc(C2C(C(C)=O)=C(C)N=c3s/c(=C/c4ccc5c(c4)OCO5)c(=O)n32)cc1 (centres undefined),-0.74%
7,CCOC(=O)C1=C(C)N(C)C(=O)NC1c1ccccc1OC (centres undefined),2.01%
8,CCCCS(=O)(=O)NC1=NCN(CCOC(=O)c2ccccc2)CN1,0.98%
9,COc1ccc(-n2c(Cc3cccn3C)nnc2SCC(=O)Nc2cccc(Cl)c2)cc1,11%
10,CCC1CCCCN1C(=O)CSc1nnc(-c2ccc(OC)cc2)o1 (centres undefined),1.19%
11,COc1ccc(N(CC(=O)Nc2ccc3c(c2)OCO3)S(=O)(=O)c2c(C)nn(C)c2C)cc1,3.88%
12,CCOc1ccc(C2CC(c3ccccc3C)n3nc(N)nc3N2)cc1 (centres undefined),5.2%
13,Cc1cc(N)n2nc(-c3ccccc3)cc2n1,4.23%
14,CCCCCn1c(CCNC(=O)CCC)nc2ccccc21,2.6%
15,O=C(c1ccc2c(c1)OCCO2)N1CCCCC1,5.28%
16,O=C(NCCc1c[nH]c2ccccc12)c1cnc2n(c1=O)CCS2,6.77%
17,CCc1cc(=O)n2[nH]c(C)c(-c3ccccc3OC)c2n1,1.78%
18,Cc1ccc(CSc2nc3c(c(=O)[nH]2)CCC3)cc1,3.47%
19,CN(CCNS(=O)(=O)c1ccc2c(c1)oc(=O)n2C)Cc1ccccc1,4.66%
20,COc1ccc(-c2nnc(SCC(=O)NC(C)c3ccccc3)o2)cc1 (centres undefined),6.94%

row,SMILES,RAM network inhibition
1,CCOc1ccc(Cn2nnc(C(=O)Nc3cc(C)cc(C)c3)c2N)cc1,8.35%
2,CCCCCn1c(CN2CCN(C(=O)c3ccco3)CC2)nc2c1c(=O)n(C)c(=O)n2C,1.17%
3,CCN1CCN(Cc2ccc(NC(=O)Nc3ccccc3)cc2)CC1,1.93%
4,CCCN(CCC)C(=O)c1c(C)[nH]c(C(=O)OCC)c1C,1.44%
5,COc1cccc(C2CC(c3c(Cl)cccc3Cl)n3nc(N)nc3N2)c1 (centres undefined),6.92%
6,Cc1c(C(=O)OCc2ccccc2)[nH]c2c1C(=O)CC(c1ccco1)C2 (centres undefined),1%
7,Cn1c(=O)c2c(nc(SCCOc3ccc4ccc(=O)oc4c3)n2C)n(C)c1=O,2.41%
8,COc1ccc(NC(=O)CN(c2cc(C)cc(C)c2)S(=O)(=O)c2c(C)noc2C)cc1OC,5.58%
9,CCOc1ccc(N2CC(C(=O)Nc3ccccc3OC)CC2=O)cc1 (centres undefined),0.63%
10,CC(C)CNc1oc(-c2ccc(F)cc2)nc1C#N,5.05%
11,O=C(Nc1nnc(N2CCCCCC2)s1)c1cc(-c2ccc(Br)cc2)on1,9.45%
12,Cc1ccc(N=Cc2ccc[nH]2)c(O)c1,0.26%
13,CCCOC(=O)c1[nH]c2c(c1C)C(=O)CC(c1cc(OC)c(OC)c(OC)c1)C2 (centres undefined),5.86%
14,C=CCSc1nc2sc(C)c(C)c2c(=O)[nH]1,4.66%
15,O=C(c1ccc(Br)cc1)N1CCN(S(=O)(=O)c2ccccc2)CC1,1.8%
16,CN(C(=O)c1ccco1)c1nnc(C23CC4CC(CC(C4)C2)C3)s1,5.35%
17,COc1ccc(-c2nc3c(n2O)CCC/C3=N\O)cc1,3.84%
18,CC1CCC(NC(=O)C2(C)CCC(=O)N2Cc2cccnc2)CC1 (centres undefined),1.87%
19,Cc1cnc(NC(=O)CSc2nnc(COc3c(C)cccc3C)o2)s1,0.63%
